Reference: PubChem BioAssay AID588852 (The Scripps Research Institute Molecular Screening Center, 2011)
The whole screen tested about 360,000 compounds, of which about 4,600 (1.3%) were called active. What follows is part of a selection rich in actives, with near analogues and random picks from the rest. Unmarked numbers belong to inactive results.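 How the source made its calls: active means percent inhibition above its own plate's cutoff, namely the mean of that plate's compound wells plus 3 SD; inactive means the rest.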

molecular target: Muscarinic acetylcholine receptor M1 (Homo sapiens) (UniProt P11229); assay: CHRM1 blockers of acetylcholine calcium response – CHO-K1 cells, Fluo-8 calcium fluorescence, 1536-well, primary screen (AID 588852); settings: CHO-K1 hM1, Fluo-8 calcium fluorescence, ACh EC80 antagonist; at 3 µM; hits give high values;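 further: peak over basal fluorescence ratio during 140 s after agonist addition; 0% = ACh EC80 plus DMSO and 100% = DMSO alone without agonist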
Sequence (P11229 whole entry, looked up): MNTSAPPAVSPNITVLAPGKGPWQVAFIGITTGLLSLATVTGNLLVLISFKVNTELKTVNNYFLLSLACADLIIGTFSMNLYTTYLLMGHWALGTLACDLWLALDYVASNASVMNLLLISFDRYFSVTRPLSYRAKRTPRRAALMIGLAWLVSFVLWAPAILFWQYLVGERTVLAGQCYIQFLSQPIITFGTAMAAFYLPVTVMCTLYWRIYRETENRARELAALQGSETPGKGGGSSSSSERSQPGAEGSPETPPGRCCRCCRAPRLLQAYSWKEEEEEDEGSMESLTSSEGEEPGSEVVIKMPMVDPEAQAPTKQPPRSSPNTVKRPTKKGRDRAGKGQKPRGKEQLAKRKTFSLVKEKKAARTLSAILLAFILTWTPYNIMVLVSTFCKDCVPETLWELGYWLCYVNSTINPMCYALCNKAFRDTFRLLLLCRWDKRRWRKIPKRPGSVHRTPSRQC

SMILES	inhibition
COc1ccc(OCCNS(=O)(=O)Cc2ccccc2)cc1	-0.06%
CCOP(=O)(OCC)C(Cc1ccccc1)N=C(c1ccccc1)c1ccccc1 (configuration not stated)	-5.83%
COc1ccccc1Oc1ccc(S(=O)(=O)Nc2cccnc2)cc1	35.1% (active)
CCNS(=O)(=O)c1ccc(CCC(=O)N2CCN(c3cc(Cl)ccc3C)CC2)cc1	13.9%
c1ccc2cc(OCCN3CCCC3)ccc2c1	-1.41%
CCN1CCN(CCNC(=O)c2ccc(/C=C3/Sc4ccccc4N(Cc4cccc(C)c4)C3=O)cc2)CC1	35.2% (active)
CC1CC(C)CN(CC(=O)N2c3ccccc3CCc3ccccc32)C1 (configuration not stated)	4.81%
CCN(CC(=O)NC(C)C)C(=O)c1cc(S(=O)(=O)N2CCCCC2)ccc1N1CCCCC1	-0.72%
CCN1CCC(O)(/C=C/c2ccc(C)cc2)C(C(=O)/C=C/c2ccc(C)cc2)C1 (configuration not stated)	5.04%
O=C(CCCOc1ccc(Cl)cc1Cl)NNC(=O)C1CCC1	-17.9%
O=C(NCc1ccccc1Cl)C1CCN(c2ncnc3c2nc2n3CCCCC2)CC1	-5.23%
O=C(Cc1ccccc1)Nc1c(Cl)ccc2nsnc12	-7.81%
C/C=C(\C)C(=O)NCCN1C2=NC[C@H](Cc3ccc(O)cc3)N2C[C@@H]1Cc1ccc(OC)cc1	-3.4%
c1ccc(CNCc2ccc(CNCc3ccccc3)cc2)cc1	2.12%
CC(C)(C)c1ccc(CCC2OCC(CN3CCOCC3)O2)cc1 (configuration not stated)	-5.48%
COc1ccc(OC)c(C2C3=C(N=c4s/c(=C\c5cccc(O)c5)c(=O)n42)c2ccccc2CC3)c1 (configuration not stated)	-14.9%
COc1ccc(C(C)(O)c2nc(-c3ccc(C)c(C)c3)cs2)cc1 (configuration not stated)	6.49%
O=C(O)C(c1ccccc1)C1(O)CCCCC1 (configuration not stated)	-17.6%
CCCCNC(=O)CSc1nc2ccc(NC(=O)CSc3nnc(N)s3)cc2s1	-9.73%
CCCC[C@@H]1CN=C(N)N1CCc1cc(C(F)(F)F)cc(C(F)(F)F)c1	51.9% (active)
Cc1cc(C)n2nc(C(=O)OCC(=O)N(CCC#N)c3ccc(F)cc3)nc2n1	-14.2%
Cc1nc(NC(=O)CCC(=O)O)sc1C(=O)N(C)C	2.74%
CCN1CCN(c2c(Cl)cccc2NC(=O)c2ccc(Br)o2)CC1	33% (active)
O=C(NCc1ccco1)/C(=C\c1cccc([N+](=O)[O-])c1)NC(=O)c1ccco1	-2.79%
CC(=O)Nc1cccc(-c2ccnc3c2CC(C)(C(=O)NCc2ccccc2)O3)c1 (configuration not stated)	-11.3%
CN1C=CC=C/C1=C1\SC(=S)N(Cc2ccccc2)C1=O	19.7%
COc1cccc(-c2cnc3c(NC(C)=O)cc(-c4cc(F)ccc4OC)cn23)c1	13.1%
